PubChem BioAssay AID1203 (The Scripps Research Institute Molecular Screening Center, 2008)
About 80 (0.04%) of roughly 200,000 compounds were called active.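 The calls were made as follows: active = activation above the mean across all tested compounds plus 3 SD, cutoff set per campaign (cut at about 5.5% in these data); inactive = the rest.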 Many of the other results were omitted from the sample, so actives are more common in it than they were.

test: Hsp70 transcriptional activators, primary screen, cell-based, HeLa, Hsp70 promoter luciferase, luminescence, 10 µM (AID 1203); settings: HeLa Hsp70 promoter luciferase reporter, at 10 µM, active compounds read high, scaled: vehicle 0, proteasome-inhibitor control 100%;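 also: 100% = MG132 at 30 µM as the positive control and 0% = DMSO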

activation, inactive:
O=C(COC(=O)CCc1ccc(S(=O)(=O)N2CCOCC2)cc1)Nc1cccc(Cl)c1 -0.33%
O=S(=O)(c1ccc(F)cc1)n1ccc(-c2cnc(-c3ccccc3)s2)n1 -0.1%
COc1ccc(/C=C/C(=O)Nc2ccc(C34CC5CC(CC(O)(C5)C3)C4)cc2)cc1OC 0.8%
Fc1ccccc1CNC(=S)Nc1ccc(Cl)cc1 -0.2%
CC(C)C(=O)Nc1c(O)c2ccccc2[nH]c1=O -0.15%
O=C(NCCOCc1ccc(Cl)cc1)c1ncn[nH]1 -0.36%
Cc1cccc(CSc2nnc(C)c(=O)n2N)c1 -0.18%
C/C(=N\NC(=O)CCn1nc(C)cc1C)C(C)(C)C -0.13%
OCCC1CN(Cc2ccc3nsnc3c2)CCN1C1CCCCC1 (stereo unspecified) -0.14%
COCC(C)n1c(C)cc(C(=O)CSc2cc(C)c3ccccc3n2)c1C (stereo unspecified) -0.27%
CCOC(=O)NC(=O)CSc1nnc(SCCC(=O)O)s1 -0.37%
O=C(CC(=O)N/N=C\c1ccc(F)cc1)NCCc1ccccc1 -0.23%
COc1ccc(Cn2c(=O)cc(C)[nH]c2=S)cc1 0.13%
CCCC(C)C(=O)OCC(=O)Nc1c(Br)cc(C)cc1Br (stereo unspecified) -0.19%
COc1ccc(CCNC(=O)CSc2nnc3ccc(-c4ccncc4)nn23)cc1 -0.16%
Cc1ccc(-c2ccc(/C=N/NC(=O)CN3CCOCC3)o2)cc1[N+](=O)[O-] -0.19%
CN1CCN(c2nc(Nc3ccc(O)cc3)nc3ccccc23)CC1 -0.02%
c1ccc(-n2nnnc2NC2CCCCCC2)cc1 -0.52%
O=C(COc1ccc(Cl)cc1[N+](=O)[O-])N1CCCCC1 0.04%
Cc1ccc(N2C(=O)C(NC(=O)c3c(F)cccc3F)(C(F)(F)F)C3=C2CC(C)(C)CC3=O)cc1 (stereo unspecified) -0.33%
COc1ccccc1C(=O)CSc1cccc[n+]1[O-] 0.19%
